# Screens as filed in PubChem.
# Rows were chosen to be rich in hits. Some 0.73% of all compounds tested hit in one or more screens of this group.
# Mtb BioA inh: inhibitors of Mycobacterium tuberculosis BioA enzyme | inhibition, % at 9.99 µM | AID 602481 | 0.096% of 360,000 active | purified M. tuberculosis BioA enzyme, plate reader; in the data active means inhibition above about 40%
# BH1578 lux ind: induces V. cholerae light production without autoinducers. 0.16% of 350,000 active. AID 588436. activation, % at 18.7 µM. V. cholerae BH1578 lux reporter, luminescence, 6 h; in the data active means activation mostly above about 9.7%, no sharp cut-off
# TcdB GH inh: TcdB glycohydrolase inhibition; P18177; TcdB glycohydrolase enzymatic assay, plate reader; inhibition, % at 9.99 µM; 0.24% of 350,000 active; in the data active means inhibition above about 10%
# Yp Topo-I inh: blocks Yersinia pestis topoisomerase I activity; Y. pestis Topo-I cleavage product accumulation, plate reader; activity, % at 10 µM; 0.064% of 360,000 active; AID 504884; in the data active means activity above about 50%, passing the limit was not always enough
# VHR inh abs: blocks human VHR1 dual specificity phosphatase; recombinant VHR phosphatase, pNPP absorbance; inhibition, % at 13.3 µM; 0.52% of 290,000 active; AID 1654; in the data active means inhibition above about 50%
# Numbers without * were called inactive; i = inactive; · = no result shown.
SMILES,Mtb BioA inh,BH1578 lux ind,TcdB GH inh,Yp Topo-I inh,VHR inh abs
COc1ccc(N2C(=O)C3CC=C(Cl)CC3C2=O)cc1 (stereo not drawn),-0.7,7.1,-0.3,3.2,22.9
COc1cc(NC(=O)CCc2nnc3ccc(N4CCC(C)CC4)nn23)cc(OC)c1,-0.2,-1.1,10.3*,3.8,-16.8
O=C(NC(=S)Nc1cccc(NC(=O)c2ccccc2Cl)c1)c1cccs1,-1.8,-2.4,0.4,3.3,1.3
COc1ccc(NC(=O)Nc2ccc3c(c2)C(=O)N([C@@H](C)CO)C[C@H](C)[C@H](CN(C)C(=O)NC(C)C)OCCCC[C@@H](C)O3)cc1,·,·,0.6,·,·
COc1cc(/C=C2\SC(=S)N(CC(=O)Nc3ccc(O)cc3)C2=O)cc(OC)c1OC,·,i,-0.4,-4.6,55.8*
COc1ccc(S(=O)(=O)N(C)C[C@@H]2Oc3ccc(N(C)C)cc3C(=O)N([C@@H](C)CO)C[C@H]2C)cc1,0.4,·,-1.7,·,·
CCOC(=O)C(C)n1cnc2c(oc3ccccc32)c1=O (stereo not drawn),1.5,i,·,-0.3,51.0*
C=CCN1CCN(C(=O)CSc2ccccc2)CC1,-0.3,0.7,1.4,1.6,57.0*
CCOc1ccc2nc(N3CCCC(C(=O)NC4CCCC4)C3)sc2c1 (stereo not drawn),-2.1,-3.4,0.8,9.2,52.7*
O=C(NCc1ccc(Cl)cc1)C(=O)N/N=C/c1ccc(Br)cc1,-3.4,i,-2.3,-1.2,52.3*
COc1cccc(NC(=O)N[C@@H]2C=C[C@H](CC(=O)N3CCN(C)CC3)O[C@H]2CO)c1,-2.8,·,0.7,·,·
CC(=O)c1c(C)[nH]c(C(=O)OCc2ccc([N+](=O)[O-])cc2)c1C,-0.4,-0.2,1.4,-0.2,52.0*
C[C@@H]1CN([C@H](C)CO)C(=O)c2cccc(NC(=O)c3ccc(-c4nccs4)cc3)c2O[C@H]1CN(C)S(=O)(=O)c1ccc(F)cc1,1.1,·,-0.4,·,·
CO[C@H](CN(C)C(=O)C1CCOCC1)[C@@H](C)CN(C(=O)Nc1ccc(F)cc1)[C@@H](C)CO,2.3,·,0.4,·,·
Cc1ccc2nc(NC(=O)c3ccc(NS(=O)(=O)c4cccs4)cc3)sc2c1,·,-0.2,-0.7,-5.1,55.6*
C[C@H]1CN([C@@H](C)CO)C(=O)Cc2cc(NC(=O)CCCCCC(=O)Nc3ccccc3N)ccc2O[C@@H]1CN(C)S(=O)(=O)c1cccs1,-0.3,·,·,·,·
Cc1ccc(S(N)(=O)=O)cc1NC(=O)c1ccc2c3c(cccc13)CC2,3.0,i,2.5,2.0,57.0*
CC1(C)O[C@@H]2[C@H](O1)[C@@H](COS(=O)(=O)O)O[C@H]2n1c(=S)[nH]c2c(=O)[nH]c(N)nc21,-6.5,-0.8,11.6*,-0.1,·
O=C1CN(S(=O)(=O)Cc2ccccc2)C[C@H]2[C@@H](c3ccc(C#Cc4ccccc4)cc3)[C@H](CO)N12,·,·,0.0,·,·
O=C(C1CCCC1)N1CC2(C1)[C@@H](c1ccccc1)[C@H](CO)N2C(=O)CC1CC1,·,·,-0.6,·,·
O=C(c1cccnc1)N1CC[C@@H]2[C@H]1c1cc(C#Cc3cccnc3)ccc1N[C@@H]2CO,-0.6,·,-7.1,·,·
Cc1ccc(-c2nn(C)c(=O)c3ccccc23)cc1CO,0.4,16.7*,·,4.6,11.8
CCC(=O)N1CC[C@@H]2[C@H]1c1cc(-c3ccc(OC)cc3)ccc1N(C)[C@H]2CO,·,·,11.3*,·,·
O=C(CCc1nc2ccccc2[nH]1)Nc1ccccc1,0.3,i,·,1.7,-3.9
COc1ccc2c3c(n(C)c2c1)[C@H](CO)N(C(=O)C1CCCC1)CC31CN(C(=O)CC2CC2)C1,·,·,-0.4,·,·
SMILES,Mtb BioA inh,BH1578 lux ind,TcdB GH inh,Yp Topo-I inh,VHR inh abs
Cn1c(C(=O)N2CCC(C(=O)N3CCOCC3)CC2)cc2sccc21,-1.2,-0.6,1.0,0.8,53.3*
C[C@@H]1CN([C@H](C)CO)C(=O)Cc2cc(NS(=O)(=O)c3ccc(Cl)cc3)ccc2O[C@H]1CN(C)C(=O)Nc1ccccc1,-0.6,·,0.2,·,·
CC(C)C#Cc1ccc2c(c1)O[C@H](CN(C)S(C)(=O)=O)[C@H](C)CN([C@H](C)CO)S2(=O)=O,1.6,·,-0.6,·,·
CC1CN=C(Nc2cccc(S(=O)(=O)N(C)C)c2)S1 (stereo not drawn),·,0.6,13.5*,4.4,-6.2
O=C(OC1CCCCC1)c1ccc2c(c1)C1C=CCC1C(C(=O)O)N2 (stereo not drawn),·,·,·,·,87.4*
CN(CCCCCCN(C)Cc1ccccc1O)Cc1ccccc1O,-2.7,-0.8,0.1,-0.8,51.5*
CCCNC(=O)Nc1ccc2c(c1)OC[C@H](C)N(C(=O)C1CCOCC1)C[C@H](C)[C@H](OC)CN(C)C2=O,-1.2,·,·,·,·
COc1cccc2c1C(=N)c1c(O)c3c(c(O)c1C2=O)CC(O)(C(C)=O)CC3OC1CC(N)C(O)C(C)O1 (stereo not drawn),·,i,·,231.4*,·
CS(=O)(=O)Nc1cccc(C2=NN(C(=O)c3ccccc3)C(c3cccs3)C2)c1 (stereo not drawn),4.9,-0.4,12.7*,3.6,3.5
C[C@@H]1CN([C@H](C)CO)C(=O)CCCn2nncc2CO[C@@H]1CN(C)C(=O)Nc1cccc(Oc2ccccn2)c1,0.4,·,0.3,·,·
O=C(CCS(=O)(=O)c1ccc(Br)cc1)N1CCN(c2ccc(F)cc2)CC1,0.6,-0.3,2.0,29.8,50.4*
CO[C@@H]1CN(C)C(=O)c2ccc(NS(=O)(=O)c3ccccc3)cc2OC[C@H](C)N(C(=O)NC(C)C)C[C@@H]1C,-1.5,·,-0.9,·,·
Cc1ccc2c(COC(=O)c3ccccc3Br)cc(=O)oc2c1,-6.3,-0.2,0.0,-7.7,59.7*
Cc1oc(-c2ccccc2)cc1C(=O)Nc1ccccc1,-2.2,16.7*,·,-5.0,12.9
COC(=O)c1cc(C)nc2c1C(=O)C(=O)C=C2N1CCOCC1,-2.2,-0.4,-2.6,4.7,53.6*
O=C(N/N=C/c1ccccn1)c1cc(-c2ccc3ccccc3c2)n[nH]1,·,0.3,1.5,1.6,50.8*
O=C(Cn1ccc2ccccc2c1=O)NCCC(=O)N1CCCCC1,2.2,-0.2,0.9,4.3,1.1
O=C(NCCCN1CCCC1)c1ccc2c(c1)N(Cc1ccccc1F)C(=O)c1ccccc1S2(=O)=O,0.4,-0.3,-0.5,-16.8,51.3*
COc1ccccc1C#Cc1cnc2c(c1)C(=O)N([C@@H](C)CO)C[C@H](C)[C@@H](CN(C)C(=O)c1ccc3c(c1)OCO3)O2,-0.5,·,-0.9,·,·
Cc1nn(C)c(C)c1S(=O)(=O)N(CC(=O)NCCN1CCOCC1)c1ccc(C(C)C)cc1,-1.8,-0.1,0.3,-7.0,30.5
O=C(c1ccccc1)N1CC[C@@H]2[C@@H](CO)Nc3ccc(-c4ccccc4F)cc3[C@@H]21,1.7,·,-1.4,·,·
Cc1cccc(-c2ccc([C@@H]3[C@@H](CO)N4CCCCN(C(=O)NC(C)C)C[C@@H]34)cc2)c1,-3.7,·,0.0,·,·
Cc1ccc(Cl)cc1NC(=O)CNC(=O)N1CC(=O)Nc2ccccc21,-1.3,-2.9,0.6,-3.3,56.8*
COc1ccccc1N1CCN(C2CCCN(C(=O)CCN3CCCCO3)C2)CC1 (stereo not drawn),0.5,-3.1,-0.8,5.5,51.3*
N/C(=N\OC(=O)c1ccccc1F)c1cccc([N+](=O)[O-])c1,0.3,-0.3,-0.5,8.9,51.3*
Cc1ccc(SCC(=O)OCC(=O)NC(C)c2ccc(Br)cc2)cc1 (stereo not drawn),-0.6,i,-1.4,13.4,56.7*
Cc1cc2oc(=O)cc(CN3CCCC3)c2cc1Cl,-1.0,·,-2.9,·,·
